# Results reported in PubChem BioAssay (NCI).
# The panel holds about 83,000 compounds, 20% with a hit somewhere; the sample as a whole holds those more often.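 Compound tested at a single concentration for 48 hours in 96-well plates; a percent growth value below 10 was scored as active.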 Unmarked numbers belong to inactive results. Activity calls are given as the source filed them.
# Test system: HL-60(TB) leukemia
# Experiment: NCI-60 one-dose screen, 48 h (100 = growth as untreated, 0 = no growth, -100 = all killed)
# Conditions: 10 µM unless noted
row,Compound,growth
1,COc1ccccc1/C(C)=N/NC(=O)CSc1nc2ccccc2c(=O)n1Cc1ccc(S(N)(=O)=O)cc1,101%
2,COC(=O)c1nc(N)nc(C(=O)OC)c1C(=O)c1ccc(F)cc1,115%
3,N#Cc1c(N)n2c(nc1=Nc1ccc(Cl)cc1)sc1cc(Cl)ccc12,117%
4,CN1CCN(Cc2ccc(NC(=O)c3cncc(C#Cc4ccc(N)nc4)c3)cc2C(F)(F)F)CC1,-38.5% (active)
5,CC/C(=C(/c1ccc(Cl)cc1)c1ccc(OCCN2CCOCC2)cc1)c1ccccc1,104%
6,C=CCn1c(SCC(=O)Nc2ccc(C(=O)/C=C/c3ccc(Cl)cc3)cc2)nnc1-c1ccc(Cl)c(Cl)c1,56.8%
7,Nc1ccccc1-c1ccc(-c2ccc(Cl)cc2)c2c1[nH]c1ccccc12,70.9%
8,COc1cc(C(=O)Nc2ccc(-c3nc4ccccc4[nH]3)cc2)cc(OC)c1OC,41.9%
9,NC(=O)SCC(=O)Nc1ccccc1-c1ccccc1,80.3%
10,C=C1C(=O)O[C@H]2[C@H]1CC/C(Cn1cc(-c3cc(C(F)(F)F)cc(C(F)(F)F)c3)nn1)=C\CC[C@@]1(C)O[C@@H]21,-49.1% (active)
11,ClCC#CCSc1ncnc2c1ncn2CC#CCCl,8.79% (active)
12,CCn1cc(C(=O)O)c(=O)c2cc(F)c(N3CCN(CC(=O)Nc4ccccc4)C(C)C3)c(F)c21 (stereo not drawn),104%
13,O=[N+]([O-])c1ccc(N=Nc2ccccc2)cc1,67.1%
14,O=C(NNc1ccccc1)c1ncc[nH]1,7.71% (active)
15,CCNc1nc(-c2ccc(F)cc2)c(C#N)c(=O)n1C,85.8%
16,C[C@H]1[C@H](C)CC[C@]2(C(=O)NCCNCCN)CC[C@]3(C)C(=CC[C@@H]4[C@@]5(C)CCC(=O)C(C)(C)[C@@H]5CC[C@]43C)[C@H]12,-58.5% (active)
17,CC1(C)OC2C(COC(c3ccccc3)(c3ccccc3)c3ccccc3)OC(c3c[nH]c4c(N)ncnc34)C2O1 (stereo not drawn),-34.4% (active)
18,Cc1cc(-c2cc(O)ccc2Cl)cc2nnc(Nc3ccc(OCCN4CCCC4)cc3)nc12,-63.5% (active)
19,CS(=O)(=O)N1CCN(Cc2cc3nc(-c4cccc5[nH]ncc45)nc(N4CCOCC4)c3s2)CC1 (tested in a mixture with another compound),5.83% (active)
20,Cn1c(=O)c2[nH]c(SCC(=O)Nc3ccc(C(=O)/C=C/c4ccccc4Cl)cc3)nc2n(C)c1=O,98.6%
21,COc1ccc(-c2nc(SCC(C)C)nc(N/N=C(/C)c3ccc(OC)c(OC)c3)c2C#N)cc1,89.4%
22,CCc1ccc(Nc2ncnc3c2cnn3-c2cccc(Br)c2)cc1,114%
23,COC(=O)c1[nH]c(=O)c(C#N)c(C(=O)OC)c1C(=O)c1ccccc1,94.8%
24,COc1ccc2c(c1)c(-c1nc(-c3cn(C)c4ncccc34)cs1)cn2CCN,55.7%
25,O=C(Nc1ccc(Oc2ccc(F)cc2)c(Cl)c1)c1cccnn1,56.3%
26,C=CC(=O)N[C@@H](/C=C/C(=O)OCC)Cc1ccc(-c2cc(Cl)cc(Cl)c2)cc1,-27.4% (active)

row,Compound,growth
1,O=C1C=CC(=O)N1c1ccc(Cc2ccc(N3C(=O)C=CC3=O)cc2)cc1,9.02% (active)
2,CCOC(=O)c1c(C)c2c(n1C)CSc1cc(S(=O)(=O)c3ccccc3)c(=O)[nH]c1-2,25% [100 µM]
3,Cn1cc(NC(=O)Nc2cc(C(=O)O)n(C)c2)cc1C(=O)O,90.1%
4,C[C@]12CC[C@@H]3c4ccc(O)c([N+](=O)[O-])c4CC[C@H]3[C@@H]1CC[C@@H]2NS(=O)(=O)c1cccc(Br)c1,-5.66% (active)
5,CSc1nc(-c2ccco2)c(C#N)c(=O)n1C,95.9%
6,CC1=NN(c2nc(-c3ccc(Cl)cc3)c(C#N)c(N3CCOCC3)n2)C(=O)C1,81.8%
7,C=C(C)[C@H]1CC/C(C)=C/CC[C@]2(C)O[C@H]2CC/C(C=O)=C\C1O (stereo partly drawn),253%
8,O=C(c1ccccc1)N(CCc1ccc(Cl)cc1)C(=S)N(C(=O)c1ccccc1)c1ccccc1,90.3%
9,CC[C@@](C)(NC(=O)[C@H](C)NC(=O)CCNC(=O)C(C)(C)NC(=O)[C@H](C)NC(=O)[C@@H]1CCCN1C(=O)[C@@](C)(CC)NC(=O)[C@H](Cc1ccccc1)NC(=O)C1CCCN1C(=O)C(C)(C)NC(=O)C1CCCN1C(=O)C(C)(C)NC(C)=O)C(=O)NCCC(=O)N[C@@H](CC(C)C)C(=O)NC(C)(C)C(=O)NCCC(=O)N[C@@H](CC(C)C)C(=O)NC(C)(C)C(=O)NC(C)(C)C(=O)N[C@@H](CC(C)C)C(=O)NCCC(=O)NCO (stereo partly drawn),-62.3% (active)
10,CN1CCCN(CCNc2nccc(-c3c(-c4cccc(O)c4)nc4sccn34)n2)S1(=O)=O,69.2%
11,O=P([O-])(O)OP(=O)([O-])O.[NH-][C@H]1CCCC[C@@H]1[NH-].[OH-].[OH-].[Pt+4],111%
12,CCOC(=O)c1sc(-c2ccc(OS(=O)(=O)c3ccc(C(C)(C)C)cc3)c(C=O)c2)nc1C,21.3%
13,C(=N\Nc1ncc(-c2cc3cc4c(cc3o2)OCO4)s1)/c1c[nH]c2ccccc12,2.27% (active)
14,C[C@@H](C[C@H](CCO)c1cc(C(F)(F)F)cc(C(F)(F)F)c1)c1ccc2ccccc2c1,93.5%
15,C=C1C(=O)O[C@H]2[C@H]1CC/C(C=Nc1ccc(C(F)(F)F)cc1N)=C\CC[C@@]1(C)O[C@@H]21,-7.77% (active)
16,COC(=O)CNc1nc(N(C)O)nc(N(C)O)n1,-7.42% (active)
17,Nc1[nH]nc(Nc2ccccc2)c1-c1nc2ccccc2s1,16.6%
18,Cc1ccc(-c2[nH][nH]c(=O)c2-c2nc3ccccc3s2)cc1,101%
19,O=S(=O)(NCCCNc1cc(-c2cn(-c3ccccc3)nc2-c2cccc(O)c2)ccn1)c1cccc(F)c1,39.1%
20,COc1cccc(C2C3=C(COC3=O)N(CCO)c3cc4c(cc32)OCCO4)c1 (stereo not drawn),-16.1% (active)
21,CCCCN(CCCC)CCCn1c(-c2ccccc2)ccc1-c1ccccc1,61.6%
22,NC(=O)SCC(=O)NNc1ccccc1,101%
23,CNC(=O)c1cc(Oc2cccc3nc(Nc4ccc(F)c(Cl)c4)ccc23)ccn1,31.1%
24,CC1(C)N=C(N)N=C(N)N1c1cccc(C#N)c1,35.7%
25,Cc1ccc(-n2c(-c3ccccc3)c(-c3ccccc3)c3c(SCC(=O)n4[nH]c(N)cc4=O)ncnc32)cc1,102%
26,CCN(CC)CCC(C(=O)O)(c1ccccc1)c1ccccc1,93.5%

row,Compound,growth
1,O=C(O)c1occ(Cl)c1Cl,75.3%
2,Cc1ccc(-c2nc(C#N)c(S(=O)(=O)n3nc(C)cc3N)o2)cc1,16.6%
3,Cc1ccc(S(=O)(=O)N(c2ccc(Cl)cc2)c2ccc(Br)cc2C(=O)O)cc1,110%
4,O=C1c2ccccc2-c2nccc3cc(Cl)nc1c23,1.84% (active)
5,Cn1cc(-c2csc(-c3cn(C(=O)OC(C)(C)C)c4ccccc34)n2)c2ccnc(Cl)c21,67.5%
6,CSc1ccc(-c2ccccc(=O)c2O)cc1,-40.1% (active)
7,O=C(O)c1cc2c(s1)C(=O)c1sccc1C2=O,10.9%
8,CCOC(=O)c1sc2nc(-c3cc(OC)c(OC)c(OC)c3)nc(N3CCOCC3)c2c1C,24.7%
9,O=c1ccc2ccc(OCCN3CCCCC3)cc2o1,-28% (active)
10,COc1cc2c(cc1OCCCOc1cc3c(cc1OC)C(=O)N1CCC[C@H]1C=N3)C=CC(C)(C)O2,102%
11,O=C1/C(=C/c2ccc(F)cc2)CN(C(=O)CCN2CCC(=NO)CC2)C/C1=C\c1ccc(F)cc1,-8.33% (active)
12,COc1cc(-c2nn(-c3ccc(NC(=O)c4ccc(Cl)c(Cl)c4)cc3)cc2-c2ccncc2)ccc1Cl,33.8%
13,CC1COCC(C)N1C1=C(Cl)C(=O)c2ccccc2C1=O (stereo not drawn),-19.5% (active)
14,COc1cc(CCN=Cc2ccccc2O)c([N+](=O)[O-])cc1OC,101%
15,C[C@H](c1nc2ccc(C#N)cc2[nH]1)[C@H]1CC[C@H]2[C@@H]3CCC4=CC(=O)CC[C@]4(C)[C@H]3CC[C@]12C,56.3%
16,CCN(CC)CCCCNc1c2ccccc2[n+](C)c2c1[nH]c1ccccc12,22.7%
17,CC(C)=CC/C=C(/C)[C@H]1CC[C@]2(C)[C@@H]1CC[C@@H]1[C@@]3(C)CC/C(=N/O)C(C)(C)[C@@H]3CC[C@]12C,5.9% [100 µM] (active)
18,O=C1/C(=C/c2ccc(Br)cc2)C=C(c2ccccc2)N1CCc1ccccc1,83.8%
19,Cc1cc(C)c2c(n1)sc1c(Nc3ccc(Cl)cc3)ncnc12,-19.1% (active)
20,CC(=O)N(N=O)c1ccc([N+](=O)[O-])cc1Cl,55.7%
21,O=C(O)c1ccc(-n2cc(CNc3ccc(C(F)(F)F)cc3)c(-c3ccccc3)n2)cc1,89.2%
22,COc1ccc(Nc2nc(N)nc3c2CCN(Cc2ccc(OC)cc2OC)C3=O)cc1,59.1%
23,CCN(CC)CCNc1nc2ccccc2c2c(=O)c3cc(Cl)ccc3sc12,78.1%
24,CCCSC1=NC2C(N(CC)C(=O)N2CC)N1/N=C/C=C/c1ccccc1[N+](=O)[O-] (stereo not drawn),-29.8% (active)
25,COc1cc2ncnc(Nc3ccc4c(cnn4C(=O)Nc4ccccc4)c3)c2cc1OC,83.5%
26,Cl/C(=N\Nc1ccccc1)c1ccccc1,101%
